From the supplement of paper PMC10849652
The full data set covers some 7,900 targets. This sample favours those with a hit. About 0.6% of all pairs of compound and target were hits. Unmarked numbers belong to inactive results.

Legend:
Test in all cases: log2 fold change, soluble protein after heating vs DMSO (PISA); higher = thermal stabilisation; K562 cells, 10 uM, 30 min; active = over 0.2 and 3.5 SD of the protein, either way, in both replicates (recomputed)
[1] = compound: CC[C@@H]1C(=O)N(C)c2cnc(Nc3ccc(C(=O)NC4CCN(C)CC4)cc3OC)nc2N1C1CCCC1
Summary of the method: (§1)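 K562 cells (2×10^6 cells/mL) were treated with 10 μM compound for 30 min, and aliquots were heated for 3 min over 48°C-58°C. Pooled aliquots were extracted in PBS with 0.5% NP-40 at 4°C, and the supernatant after 21,000xg for 90 min was measured by TMTpro 16plex LC-MS/MS with channel sums equalised. Reported thermal stability, relative to control samples and from duplicates, is a log2 fold change.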

[2] = compound: CC[C@@H]1C(=O)N(C)c2cnc(Nc3ccc(C(=O)N[C@H]4CC[C@H](N5CCN(CC6CC6)CC5)CC4)cc3OC)nc2N1C(C)C [volasertib]
Summary of the method: as §1

[3] = compound: CC[C@H](C)N1C=C(C2=C(C=C(C=C21)C3=CN=C(C=C3)N4CCNCC4)C(=O)NCC5=C(C=C(NC5=O)C)C)C
Summary of the method: as §1

[4] = compound: CC[C@H](C)[C@@H](C(=O)N[C@@H]([C@@H](C)O)C(=O)N[C@@H](CC(C)C)C(=O)[C@]1(CO1)C)NC(=O)[C@H]([C@@H](C)CC)N(C)C(=O)C [epoxomicin]
Summary of the method: as §1

[5] = compound: CCn1c(C(=O)N(C2CC2)C2CC2)cc2c3c(ncn3C)c(Nc3cc(C)n(C)n3)nc21
Summary of the method: as §1

[6] = compound: CCn1cc(-c2ccnc3[nH]c(-c4cccc(CN(C)C)c4)cc23)c(-c2ccc(NC(=O)N(C)C)cc2)n1
Summary of the method: as §1

[7] = compound: CN(C)CC(=O)Nc1ccc2[nH]c(=O)c3ccccc3c2c1
Summary of the method: as §1

[8] = compound: CN(CCOC1=CC=C(C=C1)C[C@H]2C(=O)NC(=O)S2)C3=CC=CC=N3 (racemic) [rosiglitazone]
Summary of the method: as §1

[9] = compound: CN1C2=C(C3=C1C(=O)N(N=C3)CC4=CC(=CC=C4)N)SC(=C2)S(=O)C
Summary of the method: as §1

[10] = compound: CN1CCC(CNc2ccc3ncc(-c4cccc(OC(F)(F)F)c4)n3n2)CC1
Summary of the method: as §1

Sequence of UniProt O76031 (O76031 whole entry, looked up): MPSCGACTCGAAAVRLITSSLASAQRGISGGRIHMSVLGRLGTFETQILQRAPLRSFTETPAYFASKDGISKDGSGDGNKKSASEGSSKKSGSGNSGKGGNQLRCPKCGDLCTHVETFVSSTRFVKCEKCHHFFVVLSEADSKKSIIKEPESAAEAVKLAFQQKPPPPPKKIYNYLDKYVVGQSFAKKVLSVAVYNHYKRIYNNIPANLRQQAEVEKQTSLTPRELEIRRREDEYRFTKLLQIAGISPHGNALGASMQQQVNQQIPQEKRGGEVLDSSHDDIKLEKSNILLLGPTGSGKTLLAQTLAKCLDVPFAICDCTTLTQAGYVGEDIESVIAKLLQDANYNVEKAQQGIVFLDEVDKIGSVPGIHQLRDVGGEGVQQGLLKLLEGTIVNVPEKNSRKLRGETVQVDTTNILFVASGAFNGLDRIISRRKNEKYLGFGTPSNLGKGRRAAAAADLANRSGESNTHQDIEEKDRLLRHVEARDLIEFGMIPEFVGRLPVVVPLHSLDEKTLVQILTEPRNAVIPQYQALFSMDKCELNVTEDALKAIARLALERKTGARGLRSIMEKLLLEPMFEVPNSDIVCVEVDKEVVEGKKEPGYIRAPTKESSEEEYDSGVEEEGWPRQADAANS
Sequence of UniProt P55060 (P55060 whole entry, looked up): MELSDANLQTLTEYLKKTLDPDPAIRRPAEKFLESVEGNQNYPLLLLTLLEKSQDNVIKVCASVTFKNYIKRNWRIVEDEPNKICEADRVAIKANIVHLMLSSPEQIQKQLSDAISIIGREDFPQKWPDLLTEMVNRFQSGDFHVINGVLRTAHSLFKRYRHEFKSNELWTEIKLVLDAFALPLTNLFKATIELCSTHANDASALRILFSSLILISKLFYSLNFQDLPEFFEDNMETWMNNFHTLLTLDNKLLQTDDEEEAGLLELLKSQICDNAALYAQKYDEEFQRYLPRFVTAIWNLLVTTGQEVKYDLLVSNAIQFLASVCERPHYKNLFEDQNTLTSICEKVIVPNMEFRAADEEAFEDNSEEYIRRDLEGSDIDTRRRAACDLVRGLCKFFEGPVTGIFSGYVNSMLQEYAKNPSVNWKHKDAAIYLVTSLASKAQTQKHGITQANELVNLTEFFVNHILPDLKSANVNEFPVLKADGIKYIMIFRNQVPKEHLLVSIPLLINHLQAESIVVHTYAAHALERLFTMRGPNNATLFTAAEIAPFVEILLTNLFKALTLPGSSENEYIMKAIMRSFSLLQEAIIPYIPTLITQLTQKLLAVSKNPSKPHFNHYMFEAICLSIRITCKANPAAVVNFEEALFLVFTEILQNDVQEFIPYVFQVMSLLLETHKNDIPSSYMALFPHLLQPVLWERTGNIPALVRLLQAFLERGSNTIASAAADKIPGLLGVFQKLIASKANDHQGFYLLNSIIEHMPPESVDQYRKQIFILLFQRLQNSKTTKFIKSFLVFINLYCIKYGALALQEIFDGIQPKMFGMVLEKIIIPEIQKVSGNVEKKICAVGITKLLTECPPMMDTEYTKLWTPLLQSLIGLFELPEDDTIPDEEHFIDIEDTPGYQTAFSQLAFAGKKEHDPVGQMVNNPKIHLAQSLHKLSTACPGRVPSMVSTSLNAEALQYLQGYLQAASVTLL
Sequence of UniProt O75122 (O75122 whole entry, looked up): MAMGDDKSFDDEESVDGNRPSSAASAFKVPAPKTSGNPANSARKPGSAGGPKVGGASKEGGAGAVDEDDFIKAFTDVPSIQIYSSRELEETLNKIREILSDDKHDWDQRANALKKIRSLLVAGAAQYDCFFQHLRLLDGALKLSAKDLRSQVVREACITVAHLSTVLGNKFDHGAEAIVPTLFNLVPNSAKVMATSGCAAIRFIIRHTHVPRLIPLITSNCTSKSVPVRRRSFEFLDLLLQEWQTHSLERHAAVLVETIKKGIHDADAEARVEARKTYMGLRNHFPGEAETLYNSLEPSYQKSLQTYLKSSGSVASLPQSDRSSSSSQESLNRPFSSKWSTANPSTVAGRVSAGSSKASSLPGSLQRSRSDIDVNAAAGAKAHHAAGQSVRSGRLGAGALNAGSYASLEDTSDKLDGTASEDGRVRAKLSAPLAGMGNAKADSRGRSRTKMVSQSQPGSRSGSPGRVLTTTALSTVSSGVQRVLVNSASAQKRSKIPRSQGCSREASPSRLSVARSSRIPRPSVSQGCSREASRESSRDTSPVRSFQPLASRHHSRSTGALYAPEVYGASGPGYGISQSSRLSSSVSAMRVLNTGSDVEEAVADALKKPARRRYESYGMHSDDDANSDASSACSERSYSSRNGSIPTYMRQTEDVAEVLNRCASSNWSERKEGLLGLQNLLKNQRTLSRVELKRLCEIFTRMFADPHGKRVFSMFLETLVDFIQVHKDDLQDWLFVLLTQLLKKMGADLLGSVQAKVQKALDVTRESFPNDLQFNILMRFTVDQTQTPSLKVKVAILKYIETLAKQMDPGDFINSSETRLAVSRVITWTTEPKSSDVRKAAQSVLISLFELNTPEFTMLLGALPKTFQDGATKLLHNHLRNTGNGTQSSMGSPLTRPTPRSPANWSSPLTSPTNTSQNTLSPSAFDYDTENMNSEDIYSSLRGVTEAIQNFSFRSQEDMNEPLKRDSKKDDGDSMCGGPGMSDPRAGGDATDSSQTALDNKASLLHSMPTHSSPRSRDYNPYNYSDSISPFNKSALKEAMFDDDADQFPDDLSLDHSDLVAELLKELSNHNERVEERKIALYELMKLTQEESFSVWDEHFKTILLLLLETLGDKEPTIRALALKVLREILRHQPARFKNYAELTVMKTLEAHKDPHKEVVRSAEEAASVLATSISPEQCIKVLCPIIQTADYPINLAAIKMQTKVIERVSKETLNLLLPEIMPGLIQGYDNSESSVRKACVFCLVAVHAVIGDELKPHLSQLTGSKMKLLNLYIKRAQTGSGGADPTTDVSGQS
Sequence of UniProt Q8N4S0 (Q8N4S0 whole entry, looked up): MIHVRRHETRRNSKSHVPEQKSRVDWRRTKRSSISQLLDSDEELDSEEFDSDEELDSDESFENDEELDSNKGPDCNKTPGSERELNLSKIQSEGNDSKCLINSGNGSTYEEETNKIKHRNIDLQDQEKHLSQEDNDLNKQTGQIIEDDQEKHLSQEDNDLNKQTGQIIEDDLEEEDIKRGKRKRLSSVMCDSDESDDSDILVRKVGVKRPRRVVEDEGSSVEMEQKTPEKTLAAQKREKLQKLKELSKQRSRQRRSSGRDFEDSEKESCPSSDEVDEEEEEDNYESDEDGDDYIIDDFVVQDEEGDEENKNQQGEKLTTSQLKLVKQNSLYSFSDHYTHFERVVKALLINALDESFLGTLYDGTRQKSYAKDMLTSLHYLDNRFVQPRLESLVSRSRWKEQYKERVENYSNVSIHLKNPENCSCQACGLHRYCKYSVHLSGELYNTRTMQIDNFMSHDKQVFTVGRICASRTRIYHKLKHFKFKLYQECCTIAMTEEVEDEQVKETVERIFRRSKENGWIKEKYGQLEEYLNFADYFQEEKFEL
Sequence of UniProt A8MTT3 (A8MTT3 whole entry, looked up): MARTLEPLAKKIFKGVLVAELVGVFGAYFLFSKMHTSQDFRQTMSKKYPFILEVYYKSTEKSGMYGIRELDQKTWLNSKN
Sequence of UniProt Q13111 (Q13111 whole entry, looked up): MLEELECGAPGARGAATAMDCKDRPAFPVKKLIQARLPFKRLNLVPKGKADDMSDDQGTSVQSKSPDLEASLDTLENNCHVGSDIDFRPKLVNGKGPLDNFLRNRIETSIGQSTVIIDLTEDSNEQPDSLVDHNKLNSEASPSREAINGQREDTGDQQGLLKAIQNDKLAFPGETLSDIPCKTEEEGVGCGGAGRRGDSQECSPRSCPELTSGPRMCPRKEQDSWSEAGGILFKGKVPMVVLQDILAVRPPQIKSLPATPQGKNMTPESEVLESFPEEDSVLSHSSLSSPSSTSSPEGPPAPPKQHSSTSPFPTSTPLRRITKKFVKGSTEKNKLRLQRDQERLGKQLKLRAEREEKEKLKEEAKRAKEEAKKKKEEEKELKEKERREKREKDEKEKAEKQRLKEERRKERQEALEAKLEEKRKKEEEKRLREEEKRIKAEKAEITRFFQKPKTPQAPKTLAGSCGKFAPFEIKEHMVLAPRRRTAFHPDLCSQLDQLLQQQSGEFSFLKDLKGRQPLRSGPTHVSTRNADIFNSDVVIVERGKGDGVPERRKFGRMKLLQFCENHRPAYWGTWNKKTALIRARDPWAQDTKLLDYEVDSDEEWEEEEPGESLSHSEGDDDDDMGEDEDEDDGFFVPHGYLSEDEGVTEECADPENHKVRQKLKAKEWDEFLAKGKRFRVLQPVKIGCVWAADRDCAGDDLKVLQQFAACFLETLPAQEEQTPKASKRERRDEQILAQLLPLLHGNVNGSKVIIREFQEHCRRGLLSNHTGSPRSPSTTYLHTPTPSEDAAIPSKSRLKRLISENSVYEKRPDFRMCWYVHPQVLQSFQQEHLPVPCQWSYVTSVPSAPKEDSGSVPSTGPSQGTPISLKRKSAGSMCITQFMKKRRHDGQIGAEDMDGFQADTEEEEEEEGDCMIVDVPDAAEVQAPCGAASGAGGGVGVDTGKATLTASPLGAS
Sequence of UniProt Q6NZI2 (Q6NZI2 whole entry, looked up): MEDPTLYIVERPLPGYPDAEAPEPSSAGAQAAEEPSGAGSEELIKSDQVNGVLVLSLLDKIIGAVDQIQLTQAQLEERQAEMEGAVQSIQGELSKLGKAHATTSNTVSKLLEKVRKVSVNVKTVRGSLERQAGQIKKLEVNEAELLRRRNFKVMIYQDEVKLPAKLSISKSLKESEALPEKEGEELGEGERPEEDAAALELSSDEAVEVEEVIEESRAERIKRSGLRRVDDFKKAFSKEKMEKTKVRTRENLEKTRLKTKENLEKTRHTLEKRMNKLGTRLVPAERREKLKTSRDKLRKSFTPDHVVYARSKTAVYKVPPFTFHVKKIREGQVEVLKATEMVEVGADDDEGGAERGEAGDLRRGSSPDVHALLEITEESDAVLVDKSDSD
Sequence of UniProt Q8N4Q1 (Q8N4Q1 whole entry, looked up): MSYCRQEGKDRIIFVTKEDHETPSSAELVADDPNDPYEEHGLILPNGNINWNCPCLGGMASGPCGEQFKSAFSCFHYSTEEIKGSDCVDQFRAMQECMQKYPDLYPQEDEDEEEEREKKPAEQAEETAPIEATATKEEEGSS

Row | Target | log2 fold change [1] | log2 fold change [2] | log2 fold change [3] | log2 fold change [4] | log2 fold change [5] | log2 fold change [6] | log2 fold change [7] | log2 fold change [8] | log2 fold change [9] | log2 fold change [10]
1 | CETN3 (UniProt O15182) | 0.037 | -0.028 | 0.006 | 0.042 | 0.032 | -0.014 | -0.043 | 0.032 | -0.013 | -0.287 (active)
2 | CNOT7 (UniProt Q9UIV1) | -0.086 | -0.305 (active) | -0.049 | -0.053 | -0.16 | -0.052 | -0.121 | -0.04 | 0.021 | -0.082
3 | CDC123 (UniProt O75794) | 0.06 | -0.002 | 0.07 | 0.137 | -0.012 | -0.021 | 0.015 | 0.034 | -0.009 | -0.1
4 | CLPP (UniProt Q16740) | -0.03 | 0.035 | -0.045 | -0.056 | -0.023 | -0.015 | 0.017 | -0.035 | 0 | 0.081
5 | COQ9 (UniProt O75208) | -0.04 | -0.05 | 0.001 | -0.041 | -0.022 | 0.002 | 0.018 | 0.025 | -0.057 | -0.135
6 | CLPX (UniProt O76031) | 0.039 | 0.192 | -0.06 | -0.019 | -0.03 | -0.022 | 0.026 | -0.009 | -0.01 | 0.072
7 | C1D (UniProt Q13901) | 0.088 | 0.076 | -0.034 | 0.02 | 0 | -0.021 | -0.127 | -0.008 |  | 0.096
8 | CHST11 (UniProt Q9NPF2) | -0.215 | -0.187 | -0.078 | 0.011 | 0.043 | -0.017 | -0.045 | -0.044 |  | 0.022
9 | C19orf53 (UniProt Q9UNZ5) | 0.205 | 0.412 | 0.045 | -0.264 | 0.104 | 0.239 | -0.189 | -0.182 | 0.34 | 0.2
10 | CMTM3 (UniProt Q96MX0) | 0.066 | -0.088 | -0.061 | 0.075 | -0.009 | 0.057 | 0.02 | -0.324 (active) | 0.048 | -0.122
11 | COMMD1 (UniProt Q8N668) | -0.029 | -0.041 | 0.054 | -0.071 | -0.063 | 0.157 | 0.019 | 0.016 |  | 0.295
12 | CLCN7 (UniProt P51798) | -0.338 (active) | -0.297 | 0.031 | -0.001 | -0.022 | -0.047 | -0.01 | 0.049 | 0.009 | -1.05 (active)
13 | COCH (UniProt O43405) | 0.117 | -0.08 | -0.065 | -0.153 | 0.054 | 0.075 | -0.127 | -0.056 | 0.007 | 0.076
14 | CSE1L (UniProt P55060) | -0.209 (active) | -0.403 (active) | 0.047 | 0.03 | 0.002 | -0.068 | 0.008 | 0.047 | -0.095 | -0.181
15 | COPS4 (UniProt Q9BT78) | -0.045 | -0.007 | 0.013 | 0.047 | 0.001 | -0.022 | 0.023 | 0.018 | -0.092 | -0.007
16 | CCNH (UniProt P51946) | -0.034 | -0.028 | 0.021 | -0.024 | -0.004 | 0.046 | -0.019 | -0.001 | -0.069 | 0.005

Row | Target | log2 fold change [1] | log2 fold change [2] | log2 fold change [3] | log2 fold change [4] | log2 fold change [5] | log2 fold change [6] | log2 fold change [7] | log2 fold change [8] | log2 fold change [9] | log2 fold change [10]
17 | CAVIN1 (UniProt Q6NZI2) | 0.072 | 0.182 | -0.007 | -0.125 | 0.013 | 0.085 | -0.06 | -0.037 | 0.124 | -0.074
18 | CDK5RAP3 isoform 4 (UniProt Q96JB5) | -0.056 | -0.296 (active) | 0 | 0.021 | -0.044 | -0.007 | 0.033 | 0.055 | -0.024 | -0.002
19 | CSNK2B (UniProt P67870) | -0.029 | 0.009 | 0.043 | 0.019 | 0.001 | -0.051 | 0.027 | 0.034 | -0.048 | -0.176
20 | CHERP (UniProt Q8IWX8) | -0.162 | -0.888 (active) | -0.014 | 0.064 | -0.024 | 0.022 | 0.041 | -0.004 | 0.102 | -0.05
21 | CLASP2 isoform 3 (UniProt O75122) | -0.175 | -0.326 (active) | 0.054 | 0.034 | -0.087 | -0.024 | 0.051 | 0.038 | 0 | -0.227 (active)
22 | CHCHD4 isoform 2 (UniProt Q8N4Q1) | -0.009 | -0.125 | -0.096 | -0.186 | -0.034 | 0.231 | -0.023 | -0.007 | -0.107 | 0.795 (active)
23 | CHAMP1 (UniProt Q96JM3) | -0.035 | -0.357 (active) | 0.181 | 0.016 | -0.038 | -0.095 | 0.014 | 0.063 | 0.038 | -0.302
24 | CRTC2 (UniProt Q53ET0) | 0.014 | 0.016 | 0.061 | 0.098 | -0.023 |  | -0.009 | -0.043 |  | 
25 | CHAF1A (UniProt Q13111) | 0.025 | -0.021 | 0.036 | -0.039 | -0.078 | 0.064 |  | -0.018 | 0.158 | 0.051
26 | CNN1 (UniProt P51911) | -0.049 | -0.066 | -0.066 | -0.015 |  | -0.403 | -0.007 |  |  | -0.192
27 | CDC42SE1 (UniProt Q9NRR8) | -0.995 (active) | -2.6 (active) | -0.127 | 0.031 | 0.029 |  | 0.05 | -0.017 | -0.074 | 
28 | CORO2A (UniProt Q92828) | 0.164 | -0.075 | 0.01 |  | -0.016 | 0 | -0.038 | 0.011 | -0.022 | -0.096
29 | CHPT1 (UniProt Q8WUD6) | -0.324 | -0.228 | 0.119 | -0.176 |  | -0.042 |  |  | 0.047 | -0.79 (active)
30 | CCDC82 (UniProt Q8N4S0) | -0.062 | -0.349 (active) | -0.018 | 0.143 | -0.057 |  | 0.001 | 0 | -0.069 | 
31 | CEBPZOS (UniProt A8MTT3) | 0.002 | -0.035 | -0.038 |  | 0.057 | 0.013 | -0.001 | 0.101 | -0.103 | -0.015
